# Results as given in ChEMBL document CHEMBL4513216, “Probing the Open Global Health Chemical Diversity Library for Multistage-Active Starting Points for Next-Generation Antimalarials” (ACS Infect Dis, 2020).
# The whole screen tested about 65,000 compounds, of which about 2,100 (3.2%) showed an effect of 50% or more. The median lay at about -52%. This is one part of a sample in which strong results are shown more often than they occur.
# System: Plasmodium falciparum
# Assay: Screen against P. falciparum Asexual Blood Stage (ABS), at 5uM
# Type: functional, Dd2
# Conditions: tested at 5 uM
row,SMILES,INHIBITION
1,FC(F)c1nnc2ccc(N3CCC4(CCOC4)C3)nn12 (centres undefined),-52.7%
2,CCc1nc(C)cn1C(=O)Nc1ccc(F)cc1,-11.7%
3,CCCN1Cc2ccccc2NC(=O)C12CCNC2 (centres undefined),-23.5%
4,c1ncc2c(n1)CN(Cc1nc(-c3ccsc3)no1)CC2,-41.7%
5,Cc1nc(O)c2nnn(C[C@H]3CCCN3C(=O)c3ccccc3C)c2n1,-51%
6,COCCN1CCc2cc(C(=O)NC(C)C)c(NCC3CC3)nc2CC1,33.6%
7,O=C(NCCNc1cncc(Br)c1)c1ccc(O)cc1,52.2%
8,CN(C)C1(CNC(=O)CC=Cc2ccc(F)cc2)CCOCC1,57.5%
9,COCC1CN(S(=O)(=O)Cc2ccccc2)Cc2c1cnn2C (centres undefined),-54.3%
10,Cc1cc(-c2nccs2)nc(C2CCN(Cc3ccc(F)cc3)CC2)n1,62.9%
11,O=C(O)CNc1cc(-c2nccnc2N2CCCC2)c2cc[nH]c2n1,-6.02%
12,COCC(=O)N1CCCC(c2cc(C(F)F)n3ncnc3n2)C1 (centres undefined),10.4%
13,Cn1cnc2c1C(COCC1CC1)CN(Cc1ccc3c(c1)OCO3)C2 (centres undefined),41.1%
14,CCN1C[C@H]2[C@@H](C1)N(S(=O)(=O)c1ccccc1)CC[C@H]2OC,62.8%
15,Cc1nc(CN2CCCC(NCc3ccc4ccccc4c3)C2)no1 (centres undefined),-9.17%
16,COc1cccc(C(=O)N2CC[C@@H]3[C@H](CC2)N(C)CCS3(=O)=O)c1,-72.7%
17,CC1CCN(CC2(O)CCCN(Cc3cccc(F)c3F)C2=O)CC1 (centres undefined),-71.6%
18,CCOc1ccccc1CNC1CCCN(Cc2noc(C)n2)C1 (centres undefined),48.7%
19,O=C(c1ccco1)N1CC[C@@H]2O[C@@H](COCCN3CCCC3)CC[C@@H]21,-86.1%
20,CN1CCN(C[C@@H]2CN(C3Cc4ccccc4C3)C[C@@H]2CO)CC1,51.4%
21,O=C(CC1CC1)NCc1cn2c(n1)CN(Cc1cccc(F)c1)CC2,-52%
22,O=C(NCc1cn2c(n1)CN(CC1CCOCC1)CC2)C1CCC1,-14.2%
23,COCCn1c2c(ccc1=O)CC(NCc1cnn(C)c1)CC2 (centres undefined),-23.6%
24,O=C1[C@@H]2CC[C@@H](CN(c3ncnc4ccsc34)C2)N1CC1CC1,-85.4%
25,Cn1cccc1C(=O)N1CCO[C@H]2[C@H](OCc3cccnc3)CC[C@@H]21,-57.2%
26,c1cc(CN2CCCC3(COCCN(Cc4c[nH]nn4)C3)C2)cs1 (centres undefined),27.7%

row,SMILES,INHIBITION
1,Cn1cccc1C(=O)N1CCn2cc(CN3CCCC3)nc2C1,-26.2%
2,NCCSc1nccc(-c2cnc(C3CC3)nc2-c2ccco2)n1,-39.7%
3,Cc1ccc2cccc(S(=O)(=O)N(C)C3CCCN(C)C3)c2n1 (centres undefined),33.8%
4,CC(C)N1CCC(CNC(=O)COc2ccc(F)cc2F)C1 (centres undefined),53.3%
5,CC(C)(C)c1ncc(C(=O)NCc2ccccc2CN2CCCC2)s1,-23.4%
6,O=C(c1cscn1)N1CCC2(CCCN(CCOc3ccccc3)C2)C1 (centres undefined),53.5%
7,Cc1nc(CNC(=O)Nc2ccc3c(c2)CCCC(=O)N3)sc1C,-39.6%
8,Cc1cc(NC(=O)N(C)CCN2CCN(c3ccccc3)CC2)on1,-47.3%
9,Cc1ccc2[nH]c(CN3CC[C@@H](N4CCN(C)CC4)[C@H](O)C3)c(C)c2c1,-41.6%
10,N#CCCn1nc(C(F)(F)F)c2c1CCC2,-74.2%
11,O=C(CCc1ccc(-n2cnnn2)cc1)Nc1ccncc1,-12.1%
12,CCCn1cc(CNCC(c2ccc(C)s2)N2CCOCC2)cn1 (centres undefined),56.8%
13,Cc1ccccc1CN(C)CC(O)COCc1ccccc1Cl (centres undefined),68.9%
14,COc1ccccc1OCC(=O)NS(=O)(=O)c1ccc(Br)s1,-26.8%
15,CC(C)c1cc(NC(=O)c2ccc(C(=O)NC(C)(C)C)cc2)[nH]n1,64%
16,CCO[C@H]1CC[C@H]2[C@@H]1OCCN2C(=O)COc1ccccc1,-106%
17,O=c1cc(N2CCCC2)cnn1CC(F)F,-88.9%
18,Cc1ncnc2c1CCN(C(=O)N(C)C)CC2,-100%
19,C[C@]1(O)CN(CCO)CC[C@@H]1Oc1cccc(F)c1,65.2%
20,CC(=O)Nc1ncc(S(=O)(=O)Nc2ccc3c(c2)OCCO3)s1,-316%
21,COC[C@]1(O)CCN(C2CCN(c3ccc(F)c(F)c3)CC2)CC1(C)C,63.1%
22,COCCN1CCN(CC2CCCCO2)CC1 (centres undefined),-67.3%
23,Cc1ccc(NC2CCN(C(=O)c3c(C)noc3C)CC2)nn1,-103%
24,Cc1ccc(CN2CCC3(CC2)NC(=O)CC3c2ccccc2)s1 (centres undefined),53.7%
25,COc1ccccc1C(=O)N1CC(=O)N(C2CCCCC2)CC(O)C1 (centres undefined),-37%
26,NC(=O)C1CCN(c2nc3nccc(-c4ccncc4)c3c(=O)[nH]2)CC1,-23%

row,SMILES,INHIBITION
1,O=C(O)C1CCCN1c1nc(-c2ccc(Cl)c(Cl)c2)cc(C(F)(F)F)n1 (centres undefined),-8.45%
2,CCc1nc(C2CCCN2CC(=O)NCCOc2ccccc2)no1 (centres undefined),58.6%
3,CCN1CCCC(O)(CN(C)Cc2c(C)nn(C)c2C)C1 (centres undefined),-105%
4,CCOC(=O)[C@]12CCCN(Cc3cccs3)C[C@H]1CN(C(C)C)C2,9.63%
5,Fc1ccccc1CC1CCN(Cc2cscn2)CC1,45%
6,NC(=O)C1CN(Cc2c(O)ccc3oc4c(c23)CCCC4)CCO1 (centres undefined),-23.1%
7,COCC(=O)N(C)Cc1ccc(F)c(F)c1,-52.4%
8,CN1CCN(c2ccc3ccc(C(=O)N4CCCO4)cn23)CC1,6.88%
9,O=C(NCCCN1CCOCC1)c1nc(-c2ccc3cc[nH]c3c2)no1,20.5%
10,COc1ccccc1OCCNCc1c(C(C)C)nn(C)c1N(C)C,60.1%
11,CCc1[nH]c2c(CNC(=O)[C@@H]3CCCN3C)cc(C)cc2c1C,60.4%
12,CCN1CCC2(C1)CN(S(=O)(=O)c1cn(C)cn1)C2,-42.2%
13,Cn1cnc2c1C(COCc1cccnc1)N(Cc1ccccc1)CC2 (centres undefined),23.7%
14,CCC(C)N(Cc1cccnc1)C(=O)c1ccc(F)c(O)c1 (centres undefined),-68.4%
15,O=C([C@@H]1CCO[C@@H]2CCN(Cc3cccs3)C[C@H]21)N1CCCCO1,-36.6%
16,CC(C)NC(=O)NCC1(COc2cnccn2)C[C@@H](O)[C@@H](O)C1 (some centres undefined),-54.9%
17,CNc1cc2c(nn1)CCN(C(=O)c1ccc3c(c1)OCO3)C2,-135%
18,c1cnc(-c2noc(C3CN(Cc4ccc5c(c4)CCO5)C3)n2)cn1,4.79%
19,O=C(CCC1CCCN(C(=O)CCc2ccc(F)c(F)c2)C1)NC1CC1 (centres undefined),-157%
20,CN1CCOC(CNCc2csc(C3CCCC3)n2)C1 (centres undefined),-14.3%
21,O=C(O)c1ccccc1-c1ccc(CNC(=O)C2CCOCC2)cc1,-63.2%
22,Oc1cccc(CNC2CCN(CCc3ccncc3)CC2)c1,-18.8%
23,CC(C)n1nc2c(cc1=O)CN(c1ncnc3ccsc13)CC2,-31%
24,Cc1cnc2n(c1=O)C(CC(=O)NCc1ccc(Cl)cc1)CS2 (centres undefined),-30.4%
25,CNc1cncc(C2CCCN2Cc2ccn(C)n2)n1 (centres undefined),-1.9%
26,Cc1cc(C2CCCN(CC(=O)N3CCc4ccccc43)C2)n[nH]1 (centres undefined),-81.5%

row,SMILES,INHIBITION
1,Cc1cc(C)n(C2CN(CC(=O)N(C)Cc3ccsc3)C2)n1,26.5%
2,CN(Cc1cn2ccccc2c1C#N)C1CCCN(c2cccnn2)C1 (centres undefined),-92.9%
3,Cc1cc(C2CCCN(CCC(=O)N3CCc4ccccc43)C2)n[nH]1 (centres undefined),62.9%
4,CCOC[C@]12COC[C@H]1CN(Cc1cccc(OC)c1)C2,3.19%
5,CN(CCC#N)C(=O)Cn1nnnc1C(C)(C)C,-112%
6,Fc1cccc(N2CCCC3(CN(Cc4ccco4)CCO3)C2)c1 (centres undefined),43.7%
7,COc1ncc(CN2C[C@@H]3C[C@@H](O)CN3C[C@@H]2Cc2ccccc2)cn1,-117%
8,Cc1ccsc1CN1C[C@@H]2COC[C@]2(CNC(=O)c2ccco2)C1,21.9%
9,CCc1nnsc1C(=O)NCc1nnc2n1CCC2,-217%
10,Cc1cccc(C)c1Oc1ncccc1CNC(=O)C1(C)CCCNC1 (centres undefined),56.1%
11,Cc1nc(CNC(=O)c2ccc3c(c2)nc(N2CCOCC2)n3C)cs1,-33.8%
12,CCCn1ccnc1CN1CCC(O)(CN2CCCCC2)C1 (centres undefined),18.6%
13,COCCO[C@H]1CCN(Cc2cccnc2)[C@H]1Cc1cccnc1,3.22%
14,COc1ccc(NC2(C(=O)N3CCCn4cncc4C3)CCCC2)cc1,45%
15,C1CC(c2noc(C3CC3)n2)N(Cc2nnc(C3CC3)o2)C1 (centres undefined),-1.02%
16,Cc1ccccc1OCC1CCCN(C(=O)CNC(=O)N(C)C)C1 (centres undefined),-158%
17,Cc1nn(C)c2c(=O)n(C(C)C)c(NCCc3ccccc3)nc12,13.9%
18,Cc1cccc(-c2ccc(C(=O)N3CCSCC3)c(=O)[nH]2)c1,-14.2%
19,CCOc1ncccc1CNC(=O)Nc1ccc(CC)cc1,-138%
20,CC(C)[C@@H]1CN(CCCOc2ccc(F)cc2)C[C@H]1NS(C)(=O)=O,53.7%
21,CC(C)(CNC1CCCN(Cc2ccccn2)C1)CN1CCOCC1 (centres undefined),-82.2%
22,Cc1nc(C2(O)CCCNCC2)sc1CCOc1ccc(F)c(F)c1 (centres undefined),54.5%
23,O=C(COc1coc(CN2CCSCC2)cc1=O)c1ccccc1,-95.1%
24,CN(CC(=O)NCc1cccnc1N1CCCCC1)C(=O)c1cccs1,-48.6%
25,CC[C@H]1CN(C(=O)c2ccc(-n3cnnc3)nc2)CC[C@@]1(C)O,-129%
26,Cc1ccc(CCNC(=O)CC2COCCN2S(=O)(=O)N(C)C)s1 (centres undefined),-49%
